Laboratory results taken from PubChem BioAssay AID2158 (National Center for Advancing Translational Sciences (NCATS), 2009).
Records with an inconclusive call do not appear. Calls of active or inactive are those of the source. Calls come from the whole dose curve; as a rule, active = well fitted inhibition curve with a large enough effect; inconclusive = small, poorly fitted or top-dose-only effect; inactive = no such curve, though single readings can be large or run the other way.

Target: Cruzipain (Trypanosoma cruzi) (UniProt P25779)
Test: Confirmation qHTS Assay for Inhibitors of Cruzain; note: nearly all actives have a fitted effect of over 40% in size;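 for activity change, negative = inhibition: plate controls were uninhibited enzyme control for no effect and buffer wells lacking enzyme for full effect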
Conditions: purified cruzain, Z-FR-AMC fluorescence, 0.01% Triton
Procedure, shortened: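 Reaction progress from the 60 s rise in AMC fluorescence (ex 360, em 450 nm) after adding 2 uM Z-FR-AMC. Before this, 1.5 nM cruzain sat 15 min at room temperature with compound in pH 5.5 acetate buffer with 5 mM DTT and 0.01% Triton X-100.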
Potency is the fitted concentration of half-maximal effect.

Cruzipain (Trypanosoma cruzi), sequence (P25779 123-467 limits assumed): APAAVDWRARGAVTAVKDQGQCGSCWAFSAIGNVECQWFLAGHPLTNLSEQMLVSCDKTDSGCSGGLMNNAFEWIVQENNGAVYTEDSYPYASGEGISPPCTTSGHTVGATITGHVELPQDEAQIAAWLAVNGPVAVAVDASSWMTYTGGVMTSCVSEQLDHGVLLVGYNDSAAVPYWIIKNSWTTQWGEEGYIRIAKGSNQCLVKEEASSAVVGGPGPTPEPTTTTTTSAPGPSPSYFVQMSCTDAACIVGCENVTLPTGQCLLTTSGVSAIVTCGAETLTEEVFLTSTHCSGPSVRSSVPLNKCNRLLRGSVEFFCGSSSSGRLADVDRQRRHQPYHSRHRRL

| Structure (SMILES) | activity change, negative = inhibition | Potency |
| --- | --- | --- |
| CCCCNC(=O)Cn1c(SCc2cccc(F)c2)nc2ccncc21 | -27.5% (inactive) | – |
| Cc1cccc(C(=O)NCC(=O)OCC(=O)c2ccc3ccccc3c2)c1 | – | 12.6 µM (active) |
| CCCCC(OC(=O)CNC(=O)c1ccccc1)C(=O)Nc1cc(C(F)(F)F)ccc1Cl (centres undefined) | – | 8.91 µM (active) |
| COc1cc(C(=O)COC(=O)CNC(=O)C2CCCCC2)cc(OC)c1OC | – | 7.94 µM (active) |
| O=C(N/N=C\c1ccccc1O)c1ccccc1O | -9.61% (inactive) | – |
| O=C(CNC(=O)c1cccc2ccccc12)OC(C(=O)Nc1cc(C(F)(F)F)ccc1Cl)c1ccccc1 (centres undefined) | – | 12.6 µM (active) |
| CNC(=O)c1ccc2nc(-c3ccco3)c(-c3ccco3)nc2c1 | – | 7.08 µM (active) |
| COC(=O)CCC(C)C1CCC2C3C(O)C[C@@H]4CC(O)CC[C@@]4(C)C3CC(O)[C@]12C (some centres undefined) | -0.647% (inactive) | – |
| O=C(CNC(=O)C1CCCCC1)OCC(=O)c1cccc(Cl)c1 | – | 2.82 µM (active) |
| COc1ccc2cc3cc(C(=O)NCCCN4CCOCC4)oc3nc2c1 | -114% (inactive) | – |
| COc1ccc(S(=O)(=O)NC2CCN(C#N)CC2)cc1 | -4.94% (inactive) | – |
| COc1ccc(-c2nn3c(-c4cc(-c5ccccc5)n[nH]4)nnc3s2)cc1OC | -9.95% (inactive) | – |
| O=C(CNC(=O)c1ccc([N+](=O)[O-])cc1)OC(C(=O)Nc1cc(C(F)(F)F)ccc1Cl)c1ccccc1 (centres undefined) | – | 12.6 µM (active) |
| COc1cc2cc(CN(Cc3nnnn3Cc3ccco3)C3CCCCC3)c(=O)[nH]c2cc1OC | – | 14.1 µM (active) |
